The source made the active and inactive calls. Unless noted, the rule behind the calls is not given here.

The subject of test [1] is Wnt5a (protein binding on small-molecule microarray). Briefly: Wnt5a binders on small-molecule microarray, primary screen, biophysical, 635/667 nm fluorescence (AID 1142).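 Note: fluorescence read at 667 nm with signal to noise per printed feature.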 The settings on record: 635 nm fluorescence, higher = more signal.
A short description of test [2]: cell viability in Huh7 cells, primary screen, cytotoxicity control for HCV replication inhibitor project, CellTiter-Glo luminescence, basal, 48 h (AID 1143).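 Note: Huh7 hepatoma cells carrying a hepatitis C replication reporter with no stimulus; test concentration not given here.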 The settings on record: Huh7 HCV replicon, higher = more signal, called active from +8 up or from −8 down.
The nature of test [3]: P. aeruginosa biofilm formation inhibitors, primary screen, PAO1 strain, BacTiter-Glo luminescence, LB-PBS (AID 1144). The settings on record: 12 h, higher = more signal.
Test [4] can be described thus: CREB reporter modulators without forskolin, primary screen, cell-based, PC12, CRE-LacZ reporter, unstimulated (AID 1145). The settings on record: no forskolin, luminescence, 4.5 h, higher = more signal, called active from +8 up or from −8 down.
Test [5] can be described thus: CREB reporter modulators under forskolin, primary screen, cell-based, PC12, CRE-LacZ reporter, forskolin-stimulated (AID 1146).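 Note: PC12 cells with 6xCRE LacZ reporter stimulated by forskolin 10 µM; beta-galactosidase reporter signal reflecting CREB driven transcription.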 The settings on record: luminescence, 4.5 h, higher = more signal, called active from +8 up or from −8 down.
The target of test [6] is Streptavidin (Streptomyces avidinii) (UniProt P22629). Briefly: streptavidin binders on small-molecule microarray, primary screen, artefact control for SMM compound annotation, biophysical, 635/667 nm fluorescence (AID 1147).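 Note: signal reflects streptavidin binding to arrayed compounds as a control protein.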 The settings on record: streptavidin binding, higher = more signal.
Chain of Streptavidin (Streptomyces avidinii) (P22629 whole entry, looked up): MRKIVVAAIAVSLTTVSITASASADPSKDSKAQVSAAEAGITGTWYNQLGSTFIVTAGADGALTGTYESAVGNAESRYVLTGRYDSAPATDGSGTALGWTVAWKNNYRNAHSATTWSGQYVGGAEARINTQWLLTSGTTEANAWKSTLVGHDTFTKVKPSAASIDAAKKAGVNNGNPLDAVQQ
Test [7] in a line: small-molecule binders of probe aInhba, primary screen, biochemical, small-molecule microarray, 635/667 nm fluorescence (AID 1148).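 Note: score merges 667nm spot fluorescence with signal-to-noise for antibody binding to printed compounds.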 The settings on record: higher = more signal.
Test [8] addresses Torsin-1A (Homo sapiens) (UniProt O14656). Briefly: torsin A binders from cell lysate, primary screen, small-molecule microarray, wild-type, 635/667 nm (AID 1149). The settings on record: COS7 hTOR1A-WT lysate, 635 nm fluorescence, higher = more signal.
Test [9] has the same target. Briefly: small-molecule binders of mutant TOR1A in lysate, primary screen, cell lysate, small-molecule microarray, COS7 lysate, 635/667 nm fluorescence (AID 1150).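 Note: score pools 667 nm emission and signal to noise measuring lysate protein binding.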 The settings on record: COS7 hTOR1A mutant lysate, 635 nm fluorescence, higher = more signal.
Test [10] relates to Sonic hedgehog protein (Shh). Briefly: small-molecule binders of Shh protein, primary screen, biochemical, small-molecule microarray, 635/667 nm fluorescence (AID 1151).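 Note: Shh protein binding to compounds spotted on small-molecule microarray slides; score combines spot fluorescence intensity with signal-to-noise across triplicate slides.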 The settings on record: small-molecule microarray binding, 635 nm fluorescence; higher = more signal.
Test [11] in a line: E. coli DRC41 culture turbidity changes, primary screen, E. coli filamentation inducer project, strain DRC41, OD650, 48 h (AID 1152).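 Note: E. coli MC1000 strain DRC41 lacking acrAB efflux pump and sulA.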 The settings on record: E. coli DRC41 (acrAB sulA), higher = more signal, called active from +8 up or from −8 down.
Test [12] in a line: small-molecule binders of probe aLefty1, primary screen, biochemical, small-molecule microarray, 635/667 nm fluorescence (AID 1153).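 Note: score merges spot fluorescence with signal-to-noise ratio from the scanned slide images.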 The settings on record: higher = more signal.
Test [13] can be described thus: PSAC antagonists in infected red cells, primary screen, cell-based, P. falciparum Indochina, OD700, 1 h (AID 1154). The settings on record: P. falciparum Indochina infected RBC osmotic lysis, higher = more signal, called active from +8 up or from −8 down.
Test [14] is described as follows: PSAC antagonists in infected red cells, primary screen, cell-based, P. falciparum Indochina, OD700, 2 h (AID 1155).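 Note: lysis reports solute entry through the parasite surface anion channel PSAC; channel blockers reduce lysis of infected cells.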 The settings on record: P. falciparum Indochina infected erythrocytes, osmotic lysis OD700; higher = more signal, called active from +8 up or from −8 down.
Test [15] is described as follows: osmotic lysis modulators in infected erythrocytes, primary screen, PSAC antagonist project, cell-based, P. falciparum Indochina, OD700, 3 h (AID 1156). The settings on record: higher = more signal, called active from +8 up or from −8 down.
The nature of test [16]: PSAC antagonists in infected red cells, primary screen, cell-based, P. falciparum Indochina, OD700, 18 h (AID 1157). The settings on record: P. falciparum Indochina infected erythrocytes, osmotic lysis OD700, 18 h; higher = more signal, called active from +8 up or from −8 down.
A short description of test [17]: modulators of S6 phosphorylation in cells, primary screen, cell-based, A549, cytoblot, luminescence, serum-stimulated (AID 1158).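 Note: serum-stimulated A549 lung adenocarcinoma cells; signal is phosphorylated S6 detected by cytoblot immunostaining with HRP secondary.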 The settings on record: A549 phospho-S6 cytoblot, 5 h, higher = more signal.
The target of test [18] is NADPH oxidase 2 (Homo sapiens) (UniProt P04839). Briefly: NOX2-dependent H2O2 signal modulators, primary screen, NOX inhibitor project, cell-based, HEK293-NOX2, PMA-stimulated, Amplex Red fluorescence (AID 1159). Note: test concentration not given here. The settings on record: 45 min, higher = more signal, called active from +8 up or from −8 down.
Chain of NADPH oxidase 2 (Homo sapiens) (P04839 whole entry, looked up): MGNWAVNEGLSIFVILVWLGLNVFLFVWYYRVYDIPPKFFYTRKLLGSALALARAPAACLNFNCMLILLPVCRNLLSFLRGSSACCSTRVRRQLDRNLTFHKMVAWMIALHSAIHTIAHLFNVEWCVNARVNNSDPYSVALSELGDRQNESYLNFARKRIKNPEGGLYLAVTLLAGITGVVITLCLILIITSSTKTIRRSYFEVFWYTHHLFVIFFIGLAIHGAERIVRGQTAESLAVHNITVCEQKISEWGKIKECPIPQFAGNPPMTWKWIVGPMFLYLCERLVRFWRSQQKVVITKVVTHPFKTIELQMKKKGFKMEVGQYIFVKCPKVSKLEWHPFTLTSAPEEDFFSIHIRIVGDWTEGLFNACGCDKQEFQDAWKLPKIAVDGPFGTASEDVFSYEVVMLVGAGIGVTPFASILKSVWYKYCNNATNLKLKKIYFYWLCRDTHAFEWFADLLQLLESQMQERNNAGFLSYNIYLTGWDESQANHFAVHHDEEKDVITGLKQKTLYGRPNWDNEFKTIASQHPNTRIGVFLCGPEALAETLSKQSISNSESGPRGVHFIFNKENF
Test [19] addresses NADPH oxidase 4 (Homo sapiens) (UniProt Q9NPH5). Briefly: NOX4-dependent H2O2 signal modulators, primary screen, NOX inhibitor project, cell-based, HEK293-NOX4, tetracycline-induced, Amplex Red fluorescence (AID 1160). The settings on record: 45 min, higher = more signal, called active from +8 up or from −8 down.
The target of test [20] is NADPH oxidase 5 (Homo sapiens) (UniProt Q96PH1). Briefly: NOX5-dependent H2O2 signal modulators, primary screen, NOX inhibitor project, cell-based, HEK293-NOX5, Amplex Red fluorescence (AID 1161). The settings on record: HEK293-NOX5, ionomycin, 45 min, higher = more signal.
Chain of NADPH oxidase 5 (Homo sapiens) (Q96PH1 whole entry, looked up): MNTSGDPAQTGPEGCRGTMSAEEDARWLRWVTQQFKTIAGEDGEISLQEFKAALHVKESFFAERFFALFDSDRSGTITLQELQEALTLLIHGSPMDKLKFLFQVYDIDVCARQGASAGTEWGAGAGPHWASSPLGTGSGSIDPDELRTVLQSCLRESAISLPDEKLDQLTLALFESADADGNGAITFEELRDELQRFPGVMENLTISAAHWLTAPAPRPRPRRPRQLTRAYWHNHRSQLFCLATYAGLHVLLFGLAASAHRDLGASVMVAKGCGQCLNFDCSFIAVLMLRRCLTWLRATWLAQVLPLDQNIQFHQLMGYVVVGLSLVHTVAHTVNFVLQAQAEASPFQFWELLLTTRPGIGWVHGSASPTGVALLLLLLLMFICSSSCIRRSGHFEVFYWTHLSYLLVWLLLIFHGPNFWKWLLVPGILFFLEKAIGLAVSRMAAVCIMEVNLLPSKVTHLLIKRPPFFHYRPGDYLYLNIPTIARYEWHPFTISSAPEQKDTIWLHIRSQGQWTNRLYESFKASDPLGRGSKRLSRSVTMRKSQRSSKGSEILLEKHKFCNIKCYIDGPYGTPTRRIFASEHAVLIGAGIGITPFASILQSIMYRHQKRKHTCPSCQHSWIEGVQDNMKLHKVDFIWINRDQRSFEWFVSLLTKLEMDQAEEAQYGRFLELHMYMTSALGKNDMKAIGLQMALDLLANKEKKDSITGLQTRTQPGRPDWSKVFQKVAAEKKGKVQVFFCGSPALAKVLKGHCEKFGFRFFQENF

Chain of Torsin-1A (Homo sapiens) (O14656 whole entry, looked up): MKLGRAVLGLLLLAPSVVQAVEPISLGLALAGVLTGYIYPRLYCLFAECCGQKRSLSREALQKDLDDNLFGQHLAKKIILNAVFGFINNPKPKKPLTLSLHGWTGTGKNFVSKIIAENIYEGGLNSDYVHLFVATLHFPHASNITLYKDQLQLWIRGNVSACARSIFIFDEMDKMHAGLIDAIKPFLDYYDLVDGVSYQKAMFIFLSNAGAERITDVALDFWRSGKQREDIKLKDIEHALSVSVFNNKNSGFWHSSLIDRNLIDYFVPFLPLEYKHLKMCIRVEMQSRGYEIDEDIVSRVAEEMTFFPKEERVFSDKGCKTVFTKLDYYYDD
Chain of NADPH oxidase 4 (Homo sapiens) (Q9NPH5 whole entry, looked up): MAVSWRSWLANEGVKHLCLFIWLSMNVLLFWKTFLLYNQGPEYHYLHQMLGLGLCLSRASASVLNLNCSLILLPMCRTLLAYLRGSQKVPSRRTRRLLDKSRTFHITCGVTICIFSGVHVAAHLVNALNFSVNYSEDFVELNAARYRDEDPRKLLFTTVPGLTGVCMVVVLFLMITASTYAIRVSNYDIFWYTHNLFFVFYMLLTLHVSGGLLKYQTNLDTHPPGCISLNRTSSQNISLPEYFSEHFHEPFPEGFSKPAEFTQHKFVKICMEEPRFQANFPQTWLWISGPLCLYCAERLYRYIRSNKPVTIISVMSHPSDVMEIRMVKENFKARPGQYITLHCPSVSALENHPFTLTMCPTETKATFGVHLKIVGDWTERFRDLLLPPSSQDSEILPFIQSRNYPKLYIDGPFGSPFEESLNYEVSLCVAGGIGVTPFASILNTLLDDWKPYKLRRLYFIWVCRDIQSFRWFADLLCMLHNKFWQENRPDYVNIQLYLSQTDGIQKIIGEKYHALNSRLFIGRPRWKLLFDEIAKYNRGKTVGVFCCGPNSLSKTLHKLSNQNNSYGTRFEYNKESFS

Turning to `O=C1C[C@@](C(=O)NCC(F)(F)F)(c2ccc([N+](=O)[O-])cc2)[C@@H](c2ccc(CO)cc2I)N1CC12CC3CC(CC(C3)C1)C2`, the composite z-score was 0.437 in test [1]; 0.229 in [6]; 0.0167 in [7]; -0.286 with Torsin-1A (Homo sapiens) [8]; -0.251 in the test with Torsin-1A (Homo sapiens) [9]; 1.53 in test [10]. This compound yielded a composite z-score in [12] of 0.383. Further, the z-score in [2] is -5.73 (inactive); in [3], -1.44 (inactive); in test [4], 0.558 (inactive); in test [5], -1.01 (inactive); in test [11], 0.662 (inactive); in test [13], 22.4 (active). In addition, the z-score was 5.06 (inactive) in test [14]; -0.0836 (inactive) in test [15]; 0.69 (inactive) in [16]; 2.26 in test [17]; 1 (inactive) in [18]; -0.564 (inactive) in test [19]. In test [20], this compound had a z-score of 0.733.
As for `COc1c(C)cc(-c2nc(-c3ccccc3)c3c(c2C)CO[Si]3(C(C)C)C(C)C)cc1C`, the composite z-score is 0.302 in [1]; -0.0316 in test [6]; -0.0604 in [7]; -0.0284 with Torsin-1A (Homo sapiens) [8]; 0.0463 with Torsin-1A (Homo sapiens) [9]; 0.419 in [10]. The compound also gave a composite z-score in test [12] of 0.0505. Further, the z-score was -0.59 (inactive) in [2]; 0.306 (inactive) in test [3]; 0.54 (inactive) in test [4]; 0.456 (inactive) in [5]; -1.31 (inactive) in [11]; 0.614 (inactive) in test [13]. Besides, the z-score is 0.521 (inactive) in [14]; -0.81 (inactive) in test [15]; 0.261 (inactive) in test [16]; 0.564 in [17]; -0.41 (inactive) in test [18]; 0.529 (inactive) in test [19]. Besides, in test [20], the z-score was -2.03.
`CCCCCCc1nc(-c2ccc(OC)nc2)c(C)c2c1[Si](C(C)C)(C(C)C)OC2`: the composite z-score was -0.0701 in [1]; -0.2 in test [6]; 0.0536 in [7]; 0.397 with Torsin-1A (Homo sapiens) [8]; -0.57 with Torsin-1A (Homo sapiens) [9]; 0.417 in [10]. The compound also showed a composite z-score in test [12] of -0.115. The z-score in test [2] is -2.75 (inactive); in [3], -1.13 (inactive); in [4] it was 0.106 (inactive); in test [5], -0.556 (inactive); in test [11] it was 0.579 (inactive); in test [13], 1.74 (inactive). Also, the z-score in test [14] is -0.0075 (inactive); in test [15], 0.974 (inactive); in [16] it was -0.349 (inactive); in [17], 1.34; in [18] it was -1.98 (inactive); in test [19] it was -0.117 (inactive). The compound also registered a z-score in test [20] of -2.71.
For the compound `COC(=O)[C@H]1N=C(c2ccc(OCCCO)cc2)O[C@H]1c1ccccc1N=[N+]=[N-]`, the composite z-score in test [1] was 0.563; in test [6] it was 0.489; in [7], 0.317; with Torsin-1A (Homo sapiens) [8] it was 0.698; with Torsin-1A (Homo sapiens) [9] it was 0.175; in test [10], -0.207. In addition, the composite z-score in [12] stood at 0.527. Also, the z-score in test [2] is -2.38 (inactive); in test [3], -0.17 (inactive); in test [4] it was 1.18 (inactive); in test [5], 0.226 (inactive); in [11], -0.33 (inactive); in test [13] it was 29.3 (active). In addition, the z-score is 24.7 (active) in [14]; 2.2 (inactive) in test [15]; 4.48 (inactive) in test [16]; 0.352 in test [17]; -1.69 (inactive) in test [18]; -0.0764 (inactive) in test [19]. The compound also showed a z-score in [20] of -2.1.

Source of the values: PubChem BioAssay.
